From PubChem BioAssay
JMJD2A Tudor – inhibitors of human JMJD2A Tudor domain; hit rate 4.4% among 390,000; AlphaScreen JMJD2A-Tudor / H3K4me3 peptide binding; AID 504339; Potency, µM (doses to about 114 µM), inactives show at the top dose activity change, negative = inhibition, usual class: inhibitors; further: on the % scale 0 is the no-effect control and ±100 the full control effect; nearly all actives have a fitted effect of over 50% in size
Target sequence (O75164 whole entry, looked up, the tested form may be a part): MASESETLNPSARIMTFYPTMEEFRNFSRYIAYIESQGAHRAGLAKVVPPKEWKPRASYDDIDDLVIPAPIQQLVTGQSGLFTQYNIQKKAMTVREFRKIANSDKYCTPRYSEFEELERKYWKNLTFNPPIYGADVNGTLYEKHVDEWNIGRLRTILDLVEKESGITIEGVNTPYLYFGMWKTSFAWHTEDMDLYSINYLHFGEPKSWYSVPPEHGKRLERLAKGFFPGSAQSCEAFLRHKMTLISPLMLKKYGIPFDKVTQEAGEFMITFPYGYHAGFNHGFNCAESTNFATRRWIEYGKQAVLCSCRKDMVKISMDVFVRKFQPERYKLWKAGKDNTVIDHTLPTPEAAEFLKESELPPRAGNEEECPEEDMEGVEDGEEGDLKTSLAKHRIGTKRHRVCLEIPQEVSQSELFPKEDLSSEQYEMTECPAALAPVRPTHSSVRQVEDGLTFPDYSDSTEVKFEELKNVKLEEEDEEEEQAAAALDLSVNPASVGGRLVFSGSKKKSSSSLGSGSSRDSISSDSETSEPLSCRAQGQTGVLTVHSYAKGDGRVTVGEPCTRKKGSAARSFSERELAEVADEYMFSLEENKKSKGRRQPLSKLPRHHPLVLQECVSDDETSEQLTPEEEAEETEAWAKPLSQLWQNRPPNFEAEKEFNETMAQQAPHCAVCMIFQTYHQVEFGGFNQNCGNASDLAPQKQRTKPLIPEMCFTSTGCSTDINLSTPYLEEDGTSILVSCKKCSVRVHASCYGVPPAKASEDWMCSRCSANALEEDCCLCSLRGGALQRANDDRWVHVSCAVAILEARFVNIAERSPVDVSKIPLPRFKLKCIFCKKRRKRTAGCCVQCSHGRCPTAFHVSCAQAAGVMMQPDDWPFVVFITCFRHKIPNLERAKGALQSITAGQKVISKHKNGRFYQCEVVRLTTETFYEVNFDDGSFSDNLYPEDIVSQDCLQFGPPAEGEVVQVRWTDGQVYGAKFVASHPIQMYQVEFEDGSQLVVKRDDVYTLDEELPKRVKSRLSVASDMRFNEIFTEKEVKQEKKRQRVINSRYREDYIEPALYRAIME
BAZ2B inh – BAZ2B (human) inhibition. Q9UIF8. AlphaScreen BAZ2B-H3K14Ac peptide displacement. Potency, µM (highest dose often 114 µM), without a hit: top-dose activity change, negative = inhibition, most hits filed as inhibitors. hit rate 4.4% among 360,000. AID 504333; further: on the % scale 0 is the no-effect control and ±100 the full control effect; nearly all actives have a fitted effect of over 60% in size
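Compounds, titrated to a top concentration of 110 uM, were incubated 30 min at room temperature with preformed BAZ2B/acetyl-K14 H3 peptide complex (50 nM each). Proximity signal was measured by AlphaScreen after 20 min with beads.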
HP1b binding inh – blocks HP1-beta chromodomain binding to methylated histone tails. hit rate 0.56% among 390,000. Potency, µM (highest dose often 114 µM), for inactives: at the highest dose activity change, negative = inhibition, actives largely listed as inhibitors. P83916. AlphaScreen HP1-beta / biotin-H3K9me3 peptide binding. AID 540317; further: nearly all actives have a fitted effect of over 70% in size
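AlphaScreen: HP1-beta (50 nM) preformed 30 min with biotin-H3(1-18)K9me3 peptide (50 nM) in PBS pH 7.4, 0.01% Tween-20. Compound added for 30 min at RT, then streptavidin donor/nickel chelate acceptor beads (10 ug/mL) for 30 min.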
G9a block – blocks human histone lysine methyltransferase G9a; G9a H3K9 monomethylation, AlphaScreen, 2 h; Potency, µM (doses to about 102 µM), inactives show top-dose activity, negative = inhibition, most hits filed as inhibitors; hit rate 8.8% among 350,000; AID 504332; further: on the % scale 0 is the no-effect control and ±100 the full control effect; nearly all actives have a fitted effect of over 75% in size
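AlphaScreen detection with an anti-monomethyl H3K9 antibody quantified product after a 2 h room-temperature reaction containing 500 nM biotinylated H3K9 peptide, 20 µM SAM and 20 nM enzyme, which had been preincubated 15 min with compound.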
Sfp PPTase inh – blocks B. subtilis Sfp PPTase activity. Q9F4F7. Biochemical Sfp PPTase activity, qHTS. Potency, µM, inactives show largest response in the series, negative = inhibition, actives largely listed as inhibitors. hit rate 3.5% among 310,000. AID 1490;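 further: the enzyme is Sfp with the accession as filed and its product quenches rhodamine fluorescence; 0% = enzyme reaction without inhibitor and -100% = no enzyme wells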
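Fluorescence-quenching assay: 15 nM Sfp-PPTase preincubated 15 min at room temperature with compound, then 5 uM rhodamine-CoA and 12.5 uM BHQ-2-labelled YbbR peptide added. Fluorescence (ex 525/em 598 nm) read at start and after 30 min; difference gives rate.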
L3MBTL1 block – L3MBTL1 (human) inhibition; Q9Y468; Potency, µM (top dose mostly 57.1 µM), for the others: top-dose activity, negative = inhibition, most hits filed as inhibitors; hit rate 0.66% among 230,000; AlphaScreen L3MBTL1–H3K9me1 peptide binding; further: on the % scale 0 is the no-effect control and ±100 the full control effect; nearly all actives have a fitted effect of over 60% in size
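AlphaScreen assay: L3MBTL1 (50 nM final) was preincubated 30 min at room temperature with biotinylated H3(1-15)K9me1 peptide (75 nM final), then 30 min with library compounds; streptavidin donor and nickel chelate acceptor beads (10 ug/mL final) added, 30 min dark.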
* marks the source's active call; other numbers are inactive results; [ ] = remark or other dose. Only some compounds are listed: those with a hit (about 12% of all), similar ones and a draw of the others. The call rests on the fitted dose curve; in most records, active means well fitted curve in the direction sought with a large enough effect; inconclusive means small, poorly fitted or top-dose-only effect, or another doubt; inactive means no such curve, though single readings can be large; an effect the other way counts as inactive or inconclusive. Potency means the concentration at half of the fitted maximal effect.

`O=C1Nc2ccc(C(=O)O)c(O)c2C1=O` gave JMJD2A Tudor 56µM* and HP1b binding inh -1%.
O=C(CN1C(=O)C2(SCC(=O)N2c2cccc(F)c2)c2ccccc21)NCCc1ccccc1 (stereo unspecified) was read as JMJD2A Tudor -3%, BAZ2B inh -7%[57.1 µM], HP1b binding inh 27% and G9a block 7%[59 µM].
Screening COc1ccccc1-c1nnc(N)s1 returned JMJD2A Tudor -9%, BAZ2B inh -11%, HP1b binding inh 20%, G9a block -29%, Sfp PPTase inh 0% and L3MBTL1 block 3%.
`CCC1=NN(S(=O)(=O)c2ccc(C)cc2)C(O)(C(F)(F)F)C1` (stereo unspecified) gave JMJD2A Tudor 5%, BAZ2B inh -11%, HP1b binding inh 51%, G9a block 40µM*, Sfp PPTase inh 16% and L3MBTL1 block 21%.
`O=C(NC(=S)Nc1ccc2[nH]ncc2c1)c1ccccc1` gave JMJD2A Tudor inconclusive, BAZ2B inh -33%, HP1b binding inh -16%, G9a block inconclusive and Sfp PPTase inh -2%.
Screening CN(Cc1ccc(Cl)cc1Cl)C(=O)CN1C(=O)NC2(CCCC2)C1=O returned JMJD2A Tudor -2%, BAZ2B inh -2%, HP1b binding inh 39%, G9a block 35µM* and L3MBTL1 block 8%.
`COc1ccc(CCNC(=O)C(=O)NCC(c2ccc3c(c2)OCO3)N2CCOCC2)cc1` (stereo unspecified) gave JMJD2A Tudor 0%, BAZ2B inh -2%, HP1b binding inh 29%[57 µM] and G9a block 1%[59 µM].
For Cn1c2ccc(CC(=O)O)cc2c2cc(CC(=O)O)ccc21 the results were JMJD2A Tudor -12%, BAZ2B inh inconclusive, HP1b binding inh 27%, G9a block 50µM*, Sfp PPTase inh -13% and L3MBTL1 block -17%.
`CCOC(=O)c1c(-c2ccccc2)oc2ccc(NS(=O)(=O)c3cc(C)c(C)cc3C)cc12` gave JMJD2A Tudor -29%, BAZ2B inh -1%, HP1b binding inh 38% and G9a block -5%[59 µM].
For COc1ccc(Br)cc1CNC(=O)C(C)n1nc(C)n2c(cc3occc32)c1=O (stereo unspecified) the results were JMJD2A Tudor -19%, BAZ2B inh 0%, HP1b binding inh 27% and G9a block 7%[59 µM].
Screening COc1ccc(C(CC(=O)N2CCCC(C)C2)c2c(OC)cc(OC)c3ccc(=O)oc23)cc1 (stereo unspecified) returned JMJD2A Tudor -24%, BAZ2B inh 1%, HP1b binding inh 8%, G9a block -15%[59 µM] and Sfp PPTase inh -2%.
O[C@@H]1COC(Nc2ccc(N=Nc3ccccc3)cc2)C[C@@H]1O (stereo partly specified) was read as JMJD2A Tudor inconclusive, BAZ2B inh inconclusive, HP1b binding inh inconclusive, G9a block 45µM* and Sfp PPTase inh 8%.
Screening COc1ccc2oc(=O)c(C(=O)NCCc3c(C)[nH]c4c(C)cccc34)cc2c1 returned JMJD2A Tudor inconclusive, BAZ2B inh -37%, HP1b binding inh -14% and G9a block -27%[59 µM].
`COC(=O)c1sc(N2C(=O)C(O)=C(C(=O)c3ccc(C)o3)C2c2ccco2)nc1C` (stereo unspecified) gave JMJD2A Tudor -26%, BAZ2B inh -5%, HP1b binding inh 7% and Sfp PPTase inh 12%.
Screening CCc1cc2c(nc1CC)CCN(CC/C(C)=N/O[C@@H]1O[C@H](COC(C)=O)[C@H](OC(C)=O)[C@H](OC(C)=O)[C@H]1OC(C)=O)C2 returned Sfp PPTase inh 7%.
`CCC(Sc1ccc2nnc(-c3cccnc3)n2n1)C(=O)O` (stereo unspecified) gave JMJD2A Tudor -45%, BAZ2B inh -6%, HP1b binding inh 23%, G9a block 50µM*, Sfp PPTase inh 11% and L3MBTL1 block 5%.
Screening COc1ccc(-c2nn(-c3ccccc3)cc2/C=N/NC(=O)c2ccc3c(c2)OCO3)cc1 returned BAZ2B inh 0%, G9a block 47%[12.7 µM], Sfp PPTase inh 15% and L3MBTL1 block -6%.
`O=C(c1cccc(Cl)c1)N1CCN(Cc2ccncc2)CC1` gave JMJD2A Tudor inconclusive, BAZ2B inh 50µM*, HP1b binding inh inconclusive, G9a block 35µM*, Sfp PPTase inh -3% and L3MBTL1 block 20%.
For Cc1sc2nc(CN3CCOCC3)nc(NCCc3ccccc3)c2c1C the results were JMJD2A Tudor inconclusive, BAZ2B inh -33%, HP1b binding inh -3%, G9a block -2% and Sfp PPTase inh 3%.
Screening C=COC(=O)/C=C/C returned Sfp PPTase inh 16%.
Screening COCCn1c(SCc2ccccc2)nc2c1c(=O)[nH]c(=O)n2C returned JMJD2A Tudor -23%, BAZ2B inh 8%, HP1b binding inh -4%, G9a block 25%[2.33 µM] and Sfp PPTase inh 5%.
For Cc1ccccc1CN1C(=O)c2ccccc2S(=O)c2ccc(C(=O)NCc3ccc4c(c3)OCO4)cc21 (stereo unspecified) the results were JMJD2A Tudor -7%, BAZ2B inh -18%, HP1b binding inh 25% and G9a block -6%[59 µM].
`COc1ccc(C)cc1N1C(=N)/C(=C2/Nc3ccccc3S2)C(c2ccccc2)C1=O` (stereo unspecified) gave JMJD2A Tudor inconclusive, BAZ2B inh inconclusive, HP1b binding inh inconclusive, G9a block 10µM*, Sfp PPTase inh -7% and L3MBTL1 block -4%.
`O=C(Nc1ccc(-c2n[nH]c(=S)o2)cc1)c1ccccc1Br` gave JMJD2A Tudor -4%, BAZ2B inh -1%, HP1b binding inh 22%, G9a block 8.9µM*, Sfp PPTase inh -7% and L3MBTL1 block 1%.
Fc1ccc(CN2CCN(C(c3ccccc3)c3ccccc3)CC2)cc1 was read as JMJD2A Tudor 22µM*, BAZ2B inh 50µM*, HP1b binding inh inconclusive, G9a block 32µM*, Sfp PPTase inh -26% and L3MBTL1 block -5%.
COc1ccc2c(c1)C(=O)[C@H](OC(=O)NCc1ccco1)[C@@H](c1ccc(OC)c(Br)c1)O2 was read as Sfp PPTase inh -4%.
For CCOc1ccc2nc(NC(=O)C(CCSC)NS(=O)(=O)c3cccs3)sc2c1 (stereo unspecified) the results were JMJD2A Tudor 56µM*, BAZ2B inh inconclusive, HP1b binding inh 45%, G9a block inconclusive and Sfp PPTase inh -4%.
